Screening results: PubChem BioAssay, Broad Institute
These entries were drawn from the full list.
aSyn UTR act – Activators via SNCA 5'UTR binding, MLPCN | alpha-synuclein 5'UTR reporter, activators screen | activity score, % (tested at 7.5 µM), hits read low | 7.1% of 300,000 active | AID 1814, 2009; in the data active means activity score below about -60%
Starred values were filed as active, the others as inactive.

What do the screens show for `O=C(NCCc1ccccc1)c1cccnc1`?
aSyn UTR act: -99*

Results for Cc1ccc(C(=O)/C=C/Nc2cccc([N+](=O)[O-])c2)o1 ?
aSyn UTR act: -167*

What do the screens show for `CCOC(=O)Cc1csc(NC(=O)c2cnc3sc(C)cn3c2=O)n1`?
aSyn UTR act: -112*

How did CC1SCC(=NOCc2ccccc2)CS1 (stereo unspecified) do in these assays?
aSyn UTR act: -89*

How did CCN(CC)c1cc(C)c2cc(NC(=O)c3ccccc3OC)ccc2n1 do in these assays?
aSyn UTR act: -75*

What do the screens show for `Cc1ccc(C(=O)n2c(N)nc3ccccc32)cc1`?
aSyn UTR act: 81

Results for CCOC(=O)c1sc(-c2ccccc2)cc1N ?
aSyn UTR act: -116*

How did CC(C)(C)C(=O)OCc1nc(-c2ccc3c(c2)OCCO3)cs1 do in these assays?
aSyn UTR act: -141*

Results for C/C(=N\Nc1ccc([N+](=O)[O-])cc1)c1cc2ccccc2o1 ?
aSyn UTR act: -73*

What do the screens show for `Cc1cccc(C(=O)Oc2ccc(/C=N/NC(=O)c3ccccc3O)cc2)c1`?
aSyn UTR act: -135*

Results for CCOC(=O)c1cnc2c(ccc3ccccc32)c1Cl ?
aSyn UTR act: -87*

Results for CN(C)/C=N/C(=S)Nc1ccc(Cl)cc1Cl ?
aSyn UTR act: -107*

Results for CCc1c(C)nc(Nc2nc(C)c3cc(OC)ccc3n2)[nH]c1=O ?
aSyn UTR act: -102*

Results for COc1cc(CN2CCC(C(=O)NCC(C)(C)CN(C)C)CC2)ccc1OCc1ccccc1 ?
aSyn UTR act: -67*

How did CCOc1ccc(NC(=O)C2C3CC/C=C\CCC32)cc1 (stereo unspecified) do in these assays?
aSyn UTR act: -87*

What do the screens show for `COc1cccc(C(=O)NNC(=S)NC2CCCCC2)c1`?
aSyn UTR act: -64*

What do the screens show for `COc1ccccc1C(=O)Nc1nc2ccc(S(C)(=O)=O)cc2s1`?
aSyn UTR act: -118*

Results for COc1cc(C(=O)N=c2sc3c(C)ccc(OC)c3n2C)cc(OC)c1OC ?
aSyn UTR act: -222*

What do the screens show for `O=C(Nc1ccc(N2CCCCC2)cc1)c1cncc(Br)c1`?
aSyn UTR act: -128*

Results for C/C(=C\C(=S)Nc1ccccc1)Nc1ccc2ccccc2c1 ?
aSyn UTR act: -94*

How did O=[N+]([O-])c1ccccc1S(=O)(=O)c1ccccc1[N+](=O)[O-] do in these assays?
aSyn UTR act: -62*

Results for O=C(/C=C/c1ccc(Cl)cc1)NCc1ccco1 ?
aSyn UTR act: -87*

What do the screens show for `Cc1nn(-c2ccccc2)c(Cl)c1/C=N/NC(=O)OC(C)(C)C`?
aSyn UTR act: -131*

How did Cc1ccc(C)c(Nc2nc(N)c3ccccc3n2)c1 do in these assays?
aSyn UTR act: -157*

What do the screens show for `CC(CS(=O)(=O)c1ccccc1[N+](=O)[O-])N1CCOCC1` (stereo unspecified)?
aSyn UTR act: -70*

Results for COc1cc(C(=O)c2cocc2C(=O)c2ccc3c(c2)OCO3)cc(OC)c1OC ?
aSyn UTR act: 67

What do the screens show for `Cc1ccccc1OCc1nnc2c3cnn(C)c3ncn12`?
aSyn UTR act: -187*

What do the screens show for `Cc1ccsc1/C=N/N1CCN(c2ccccn2)CC1`?
aSyn UTR act: -94*

What do the screens show for `CN1CCN(c2ccc(NC(=S)NC(=O)/C=C/c3ccco3)cc2)CC1`?
aSyn UTR act: -147*

What do the screens show for `O=C(N/N=C/C=C\c1ccco1)c1ccccn1`?
aSyn UTR act: -145*

Results for CCCCC(=O)Nc1nc2c(s1)COc1ccccc1-2 ?
aSyn UTR act: -107*

Results for CCc1cc2c(=O)n(-c3ccc(C)cc3)cnc2s1 ?
aSyn UTR act: -149*

Results for COc1cccc(C2Nc3ccccc3C(=O)N2c2ccc(F)cc2)c1O (stereo unspecified) ?
aSyn UTR act: -99*

Results for O=C(/C=C/c1ccc(Cl)cc1Cl)c1ccc[nH]1 ?
aSyn UTR act: -139*

How did COc1ccc(NC(=O)c2cc(C)on2)cc1 do in these assays?
aSyn UTR act: -106*

Results for O=C(NCc1ccccc1)c1c[nH]c2cc3c(cc2c1=O)OCCO3 ?
aSyn UTR act: -183*

What do the screens show for `O=C(c1cc(-c2cccc(O)c2)on1)N1CCCC1`?
aSyn UTR act: -106*

How did O=C(Nc1cnc2ccccc2c1)C1COc2ccccc2O1 (stereo unspecified) do in these assays?
aSyn UTR act: -167*

How did COc1cc(/C=N/Nc2nc3ccccc3s2)ccc1OC(=O)c1ccccc1F do in these assays?
aSyn UTR act: -387*

Results for CC1(C)CC(NC(=O)COc2ccccc2Cl)CC(C)(C)N1 ?
aSyn UTR act: -66*

How did O=C(N/N=C/c1ccc(Br)s1)c1c[nH]c2ccccc12 do in these assays?
aSyn UTR act: -152*

Results for CC(=O)c1c(C)[nH]c(C(=O)Nc2ccc(Cl)cc2)c1C ?
aSyn UTR act: -195*

What do the screens show for `CNc1nc(C)nc(-c2ccccc2O)n1`?
aSyn UTR act: -75*

How did Cc1sc(NC(=O)c2ccco2)nc1-c1ccc2c(c1)CC(C)N2C(=O)C1CC1 (stereo unspecified) do in these assays?
aSyn UTR act: -106*

How did O=c1c2c3c(sc2nc2n1N=C(c1cccs1)CS2)CCCC3 do in these assays?
aSyn UTR act: -166*

Results for CCc1ccc2oc(C(=O)Nc3nonc3C)c(C)c2c1 ?
aSyn UTR act: -138*

Results for O=C(Cc1ccccc1)c1ccc(Cl)cc1 ?
aSyn UTR act: -73*

What do the screens show for `COc1cccc(C(=O)N=c2sc3cc(S(C)(=O)=O)ccc3n2C)c1`?
aSyn UTR act: -127*

Results for COc1cc(/C=C2/C(=N)N3C=CSC3=NC2=O)ccc1OCCCOc1ccccc1C ?
aSyn UTR act: -118*

How did COc1ccc(NC(=O)Cc2ccccc2)cc1 do in these assays?
aSyn UTR act: -101*

How did CCCCn1cnc2c(sc3nc4c(cc32)CSC(C)(C)C4)c1=O do in these assays?
aSyn UTR act: -104*

What do the screens show for `Cc1cc(CC(C)C)n(-c2nc3ccccc3c(=O)n2OCc2ccccc2)n1`?
aSyn UTR act: -75*

Results for CCCOc1ccc(NC(=O)C2CC(=O)N/C(=N/N=C(C)/C=C/c3ccc(N(C)C)cc3)S2)cc1 (stereo unspecified) ?
aSyn UTR act: -79*

How did COc1ccc(NC(=O)C2C(=O)N(CCO)C3(C)CC2c2ccccc2O3)cc1 (stereo unspecified) do in these assays?
aSyn UTR act: -103*

Results for O=C(NCCc1cccs1)C1CC(c2ccccc2[N+](=O)[O-])=NO1 (stereo unspecified) ?
aSyn UTR act: -93*

How did CCCCCCCCCCCCCCCC[N+](C)(C)CC do in these assays?
aSyn UTR act: 101

Results for Cc1ccc(NC(=O)c2cc(=O)c3ccccc3o2)c(C)c1 ?
aSyn UTR act: -96*

Results for COc1ccc(/C=C2\SC(=S)N(CCCC(=O)N3CCCCC3CCO)C2=O)cc1 (stereo unspecified) ?
aSyn UTR act: 68

What do the screens show for `Cc1nc(NC(=O)c2cncc(Br)c2)ccc1Br`?
aSyn UTR act: -109*

What do the screens show for `Fc1ccc(-c2csc(-c3ccccn3)n2)cc1F`?
aSyn UTR act: -112*

What do the screens show for `Cc1cc(NCc2ccccn2)ccc1Br`?
aSyn UTR act: -198*

How did Cc1ccc2nc(NC(=O)[C@H](C)N3C(=O)C4CC=CCC4C3=O)sc2c1 (stereo partly specified) do in these assays?
aSyn UTR act: 63

What do the screens show for `CSCCNC(=O)c1ccc2nc(C3CCCCC3)oc2c1`?
aSyn UTR act: -67*

Results for Cc1ccc2nc(N(CCCN(C)C)C(=O)c3ccc4ncsc4c3)sc2c1 ?
aSyn UTR act: -84*

What do the screens show for `O=C(Nc1cccc(O)c1)c1ccc([N+](=O)[O-])cc1Cl`?
aSyn UTR act: -86*

What do the screens show for `CC(/C=N/NC(=O)c1cccs1)=C\c1ccco1`?
aSyn UTR act: -176*

What do the screens show for `O=C(NCCN1CCOCC1)c1noc2c1CCc1ccccc1-2`?
aSyn UTR act: -104*

What do the screens show for `O=C(N/N=C/c1ccc(OCc2ccccc2)cc1)c1ccncc1`?
aSyn UTR act: -164*
